# RGS4-Gao reg – modulators of RGS4 binding to Galphao, primary screen, biochemical, multiplexed bead flow cytometry | Guanine nucleotide-binding protein G(o) subunit alpha (Homo sapiens), P09471 | actives lie on both sides | binding response (% of control), % at 10 µM | AID 1415, 2008 | 0.33% of 220,000 active; in the data active means binding response below about 49% or above about 150%; inactive means in between;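 further: fluorescent Galphao activated with aluminum fluoride binding bead-coupled RGS4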
# Target sequence (P09471 whole entry, looked up): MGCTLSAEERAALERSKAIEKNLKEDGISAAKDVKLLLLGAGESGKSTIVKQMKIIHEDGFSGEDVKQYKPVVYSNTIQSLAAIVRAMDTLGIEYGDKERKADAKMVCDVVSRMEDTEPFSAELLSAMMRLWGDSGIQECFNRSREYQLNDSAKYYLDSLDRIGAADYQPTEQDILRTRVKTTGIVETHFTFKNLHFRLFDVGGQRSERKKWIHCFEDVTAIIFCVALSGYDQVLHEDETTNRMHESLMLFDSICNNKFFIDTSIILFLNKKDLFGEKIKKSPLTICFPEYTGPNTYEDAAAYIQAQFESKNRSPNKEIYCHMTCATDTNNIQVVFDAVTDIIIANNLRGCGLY
# RGS8-Gao reg – RGS8-Galphao binding modulators, primary screen, biochemical, multiplexed bead flow cytometry. actives lie on both sides. AID 1423, 2008. response (percent of control binding), % at 10 µM. 0.34% of 220,000 active; in the data active means response below about 60% or above about 140%; inactive means in between;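 further: Galphao activated as the GDP aluminium fluoride complex binding bead-coupled RGS8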
# RGS7-Gao reg – RGS7-Galphao binding modulators, primary screen, biochemical, multiplexed bead flow cytometry | Guanine nucleotide-binding protein G(o) subunit alpha (Homo sapiens), P09471 | actives lie on both sides | binding response (% of control), % at 10 µM | 0.35% of 220,000 active | AID 1439, 2008; in the data active means binding response below about 49% or above about 150%; inconclusive means no clear call, values can overlap the other calls; inactive means in between;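 further: fluorescent Galphao held in activated GDP-AlF4 state binding bead-coupled RGS7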
# RGS16-Gao HTS – modulators of RGS16 binding to Galphao, primary screen, biochemical, human proteins, multiplexed bead flow cytometry. bead-based flow cytometry RGS16-Galphao binding, fluorescence; actives lie on both sides. binding response (% of control), % at 10 µM. 0.38% of 220,000 active. AID 1441, 2008;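 further: Galphao activated by GDP with aluminum fluoride before binding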
# RGS-Gao – modulators of RGS–Galpha-o binding, primary screen, biochemical, multiplexed beads, flow cytometry, RGS4/7/8/16/19. 99% of 1,600 active. RGS4–Galpha-o binding response, % at 10 µM. multiplexed bead flow cytometry. shares compounds with RGS16-Gao HTS. AID 1504, 2009;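 further: fluorescently labeled Galpha-o bound to GDP with aluminium fluoride binding biotinylated RGS beads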
# Biotin-avidin – disruption of biotin probe capture by avidin, counter-screen for RGS protein interaction modulators, biochemical, flow cytometry, bead-based. shares compounds with RGS16-Gao HTS. streptavidin beads, fluorescein-biotin binding. inhibition, % at 10 µM. 1,700 tested, under 10 active. AID 1783, 2009;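 active means inhibition above 50%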;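 further: median green fluorescence of gated singlet beads compared with DMSO control wells; 0% = DMSO wells and 100% = complete loss of bead fluorescence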
# RGS8-Gao single – RGS8-Galphao binding modulators, confirmation, biochemical, multiplexed bead flow cytometry, single concentration | shares compounds with RGS16-Gao HTS | 3% of 1,700 active | binding response (% of control), % at 10 µM | AID 1836, 2009 | bead-based flow cytometry RGS8-Galphao binding, fluorescence; actives lie on both sides; in the data active means binding response below about 72% or above about 130%; inactive means in between;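 further: Galphao activated as GDP AlF4 complex before binding bead RGS8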
# RGS7-Gao confirm – RGS7-Galphao binding modulators, confirmation, biochemical, multiplexed bead flow cytometry, single concentration; shares compounds with RGS16-Gao HTS; bead-based flow cytometry RGS7-Galphao binding; actives lie on both sides; response (percent of control binding), % at 10 µM; 7.8% of 1,700 active; AID 1837, 2009; in the data active means response below about 75% or above about 130%; inactive means in between;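 further: fluorescent Galphao activated with GDP and aluminum fluoride binding bead-coupled RGS7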
# RGS16-Gao single – modulators of RGS16-Galphao protein binding, confirmation, biochemical, single concentration, multiplexed bead flow cytometry | response (% of control binding), % at 10 µM | bead-based flow cytometry; actives lie on both sides | shares compounds with RGS16-Gao HTS | 4% of 1,700 active; in the data active means response below about 74% or above about 130%; inactive means in between;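 further: Galphao activated as the GDP aluminium fluoride complex binding bead-coupled RGS16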
# RGS4-Gao single – modulators of RGS4-Galphao protein binding, confirmation, biochemical, single concentration, multiplexed bead flow cytometry; shares compounds with RGS16-Gao HTS; actives lie on both sides; binding response (% of control), % at 10 µM; 4% of 1,700 active; AID 1840, 2009; in the data active means binding response below about 74% or above about 130%; inactive means in between
# RGS19-Gao single – regulators of RGS19-Galphao binding, confirmation, biochemical, single point, multiplexed bead flow cytometry; AID 1841, 2009; shares compounds with RGS16-Gao HTS; bead-based flow cytometry RGS19-Galphao binding; actives lie on both sides; 5% of 1,700 active; response (percent of control binding), % at 10 µM; in the data active means response below about 50% or above about 160%; inactive means in between;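 further: 100% = no compound control and 0% = blank background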
# Target sequence (P09471 whole entry, looked up): as above
# Target sequence (P49795 whole entry, looked up): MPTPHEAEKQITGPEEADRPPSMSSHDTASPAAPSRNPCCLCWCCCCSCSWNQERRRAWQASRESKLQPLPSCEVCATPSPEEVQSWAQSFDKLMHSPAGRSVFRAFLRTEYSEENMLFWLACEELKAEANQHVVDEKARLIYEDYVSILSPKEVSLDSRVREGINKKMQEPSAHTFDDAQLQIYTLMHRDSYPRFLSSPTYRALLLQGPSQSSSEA
# * marks the source's active call; other numbers are inactive results; i = inactive; u = inconclusive; x = no result shown; [ ] = another dose, or the depositor's remark. A selection: hits, their analogues and other compounds. The true share with any hit is near 0.78%. Unless noted, how the calls were made is not given here.
SMILES,RGS4-Gao reg,RGS8-Gao reg,RGS7-Gao reg,RGS16-Gao HTS,RGS-Gao,Biotin-avidin,RGS8-Gao single,RGS7-Gao confirm,RGS16-Gao single,RGS4-Gao single,RGS19-Gao single
COc1ccc(C(=O)NC(=O)Nc2ncccc2C)cc1,77,70,74,2.9*,77*,-1,102,107,104,103,100
Cc1onc(-c2ccccc2Cl)c1C(=O)Nc1nn[nH]n1,47*,53*,52,-3,x,0,108,109,110,104,113
COc1ccc(CC(=O)NNc2ncnc3c2cnn3C)cc1,106,103,106,102,x,x,x,x,x,x,x
COc1ccc(C(CCNCc2ccc(OC(C)C)cc2)C(C)C)cc1 (stereo not drawn),-9.6*,8.9*,u,-5.3*,x,0,102,90,94,94,77
Cn1c(SCC(=O)N/N=C/C=C\c2ccccc2[N+](=O)[O-])nc2ccccc21,89,73,93,23*,89*,i,105,106,104,106,103
CC(=Nc1ccccc1)Nc1ccccc1,144,159*[activator],125,x,144*,-1,101,100,103,105,123
N#CC1CCN(c2ncccc2[N+](=O)[O-])CC1,282*[activator],106,u,175,x,1,98,99,98,100,92
C/C(=N\NC(=O)c1nn(C)c(C)c1Br)c1cccc(NC(=O)c2ccc(F)cc2)c1,114,140,112,253*[activator],114*,1,101,104,101,102,93
NC1=NC(=O)CC(C(=O)NCCc2ccccc2)S1 (stereo not drawn),-82*,3.8*,-29*,-73*,x,-2,115,161*[activator],130*[activator],137*[activator],326*[activator]
CCc1cc(Br)ccc1N1C(=O)C2CC=CCC2C1=O (stereo not drawn),93,99,98,99,x,x,x,x,x,x,x
Cc1ccc(C(=O)NCC(=O)OCC(=O)c2ccc3c(c2)NC(=O)CO3)cc1C,102,100,99,96,x,x,x,x,x,x,x
COc1ccc(CNC(=O)CN(Cc2ccccc2)C(=O)c2csnn2)cc1,96,98,94,99,x,x,x,x,x,x,x
Nc1ccc2oc3ccc(N)cc3c(=O)c2c1,5.6*,44*,-13*,54,x,3,104,104,106,110,106
COc1ccc(Nc2nc(-c3cccs3)nc3ccccc23)cc1,100,102,101,105,x,x,x,x,x,x,x
O=C(c1ccccc1)C(C(=O)N1CCc2ccccc2C1)n1ccccc1=O (stereo not drawn),107,103,105,104,x,x,x,x,x,x,x
CCOC(=O)/C(C#N)=C/Nc1cc(C(=O)OCC)cc2c(OC)c(OC)ccc12,-4.8*,17*,u,-5.8*,x,-1,100,95,96,95,95
C=CCn1c(Oc2ccccc2)nc2c1c(=O)n(C)c(=O)n2C,92,80,79,103,x,x,x,x,x,x,x
O=C(CNC(=O)C1COc2ccccc2O1)N/N=C/c1ccc(O)cc1O (stereo not drawn),62,56*,61,-1.7*,62*,0,103,103,103,103,88
CCOC(=O)C(=O)Nc1ccccc1C(=O)OC,98,101,94,108,x,x,x,x,x,x,x
CC1=NN(C(C#N)c2ccc(F)cc2)C(C)(C)C1 (stereo not drawn),50*,58*,44*,45,x,0,104,111,107,109,103
COc1cccc(CC2(CO)CCN(Cc3cccn3-c3cccnc3)CC2)c1,100,100,100,102,x,x,x,x,x,x,x
O=C1CCC(N2C(=O)c3ccccc3C2=O)C(=O)N1 (stereo not drawn),37*,46*,23*,49,x,-2,100,99,102,103,99
C[n+]1ccccc1C1CCCC/C1=N\NC(N)=S (stereo not drawn),104,99,u,99,x,x,x,x,x,x,x
C[C@H](NC(=O)c1nc[nH]c1C(=O)N[C@H](C)c1ccccc1)C(=O)OC(C)(C)C,25*,21*,17*,16*,x,0,114,119,122,114,106
Cc1onc(-c2c(Cl)cccc2Cl)c1NC(=O)N(C)N,135,106,u,131,x,x,x,x,x,x,x
SMILES,RGS4-Gao reg,RGS8-Gao reg,RGS7-Gao reg,RGS16-Gao HTS,RGS-Gao,Biotin-avidin,RGS8-Gao single,RGS7-Gao confirm,RGS16-Gao single,RGS4-Gao single,RGS19-Gao single
CCNc1ccc(S(=O)(=O)N(C)C)cc1NCC(=O)Nc1ccc(F)c(Cl)c1,106,83,101,25*,106*,0,107,105,112,105,112
Cc1c(NC(=O)C(C)N2C(=O)C3C4C=CC(C4)C3C2=O)c(=O)n(-c2ccccc2)n1C (stereo not drawn),100,102,102,103,x,x,x,x,x,x,x
COc1ccc(/C=N/NC(=O)c2nc(-c3ccccc3)n(-c3ccccc3)n2)c(O)c1,91,98,98,98,x,x,x,x,x,x,x
Cc1cc(NC(=O)C2CCC2)n(-c2ccccn2)n1,8.2*,14*,6.5*,3.5*,x,1,99,106,100,100,99
N#C/C(=C\c1ccc(O)c(O)c1)S(=O)(=O)c1ccccc1,223*[activator],155*[activator],203*[activator],259*[activator],x,x,x,x,x,x,x
COC(=O)CC1C(=O)NCCN1C(=O)Nc1ccc(Cl)c(Cl)c1 (stereo not drawn),104,x,x,x,x,-1,102,99,99,102,87
